From the supplement of paper PMC11001985

Compound: C#CCNC(=O)CCSSCCC(=O)NCCc1ccc(C=O)c(C=O)c1
Assay: lysine labeling ratio R10:1 (500 µM / 50 µM probe), SILAC-ABPP in living cells; higher = lower intrinsic lysine reactivity toward the probe, active = 2 or less
Details: HeLa; probe concentrations 500 vs 50 µM
Outline: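 R, given per lysine, is the filtered median high-probe/low-probe MS1 peptide ratio, with the median then taken across forward and reverse replicates. Cells were living SILAC light and heavy HeLa cells in PBS at room temperature, labelled with 50 µM or 500 µM of an alkyne-tagged, disulfide-linked lysine probe. The ceiling applied is 20.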

UniProt P25705, sequence (P25705 whole entry): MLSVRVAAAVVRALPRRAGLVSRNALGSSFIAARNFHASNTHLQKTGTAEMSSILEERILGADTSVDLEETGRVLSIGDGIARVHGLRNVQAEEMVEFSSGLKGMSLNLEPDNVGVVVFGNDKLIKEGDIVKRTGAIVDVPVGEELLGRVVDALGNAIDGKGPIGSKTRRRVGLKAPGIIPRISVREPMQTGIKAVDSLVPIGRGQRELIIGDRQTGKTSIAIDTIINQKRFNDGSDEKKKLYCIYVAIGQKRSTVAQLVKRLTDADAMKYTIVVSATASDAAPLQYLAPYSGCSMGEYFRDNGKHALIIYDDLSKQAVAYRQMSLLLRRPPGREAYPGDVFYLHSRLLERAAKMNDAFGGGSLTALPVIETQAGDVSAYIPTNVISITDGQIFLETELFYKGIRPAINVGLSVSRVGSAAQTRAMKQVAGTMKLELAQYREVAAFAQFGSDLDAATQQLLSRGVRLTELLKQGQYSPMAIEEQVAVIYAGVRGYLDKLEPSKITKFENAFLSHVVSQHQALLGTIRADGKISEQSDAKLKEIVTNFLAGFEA
UniProt P49184, sequence (P49184 whole entry): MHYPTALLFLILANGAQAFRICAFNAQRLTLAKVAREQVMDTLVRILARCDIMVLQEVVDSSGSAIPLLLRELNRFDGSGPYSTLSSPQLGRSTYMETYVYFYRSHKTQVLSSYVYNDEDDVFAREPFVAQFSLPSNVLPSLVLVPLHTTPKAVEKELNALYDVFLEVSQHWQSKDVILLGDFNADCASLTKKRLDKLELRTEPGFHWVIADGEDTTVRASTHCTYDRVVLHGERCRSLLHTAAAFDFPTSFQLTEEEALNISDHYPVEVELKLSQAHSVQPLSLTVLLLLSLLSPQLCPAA
UniProt P35579, sequence (P35579 whole entry): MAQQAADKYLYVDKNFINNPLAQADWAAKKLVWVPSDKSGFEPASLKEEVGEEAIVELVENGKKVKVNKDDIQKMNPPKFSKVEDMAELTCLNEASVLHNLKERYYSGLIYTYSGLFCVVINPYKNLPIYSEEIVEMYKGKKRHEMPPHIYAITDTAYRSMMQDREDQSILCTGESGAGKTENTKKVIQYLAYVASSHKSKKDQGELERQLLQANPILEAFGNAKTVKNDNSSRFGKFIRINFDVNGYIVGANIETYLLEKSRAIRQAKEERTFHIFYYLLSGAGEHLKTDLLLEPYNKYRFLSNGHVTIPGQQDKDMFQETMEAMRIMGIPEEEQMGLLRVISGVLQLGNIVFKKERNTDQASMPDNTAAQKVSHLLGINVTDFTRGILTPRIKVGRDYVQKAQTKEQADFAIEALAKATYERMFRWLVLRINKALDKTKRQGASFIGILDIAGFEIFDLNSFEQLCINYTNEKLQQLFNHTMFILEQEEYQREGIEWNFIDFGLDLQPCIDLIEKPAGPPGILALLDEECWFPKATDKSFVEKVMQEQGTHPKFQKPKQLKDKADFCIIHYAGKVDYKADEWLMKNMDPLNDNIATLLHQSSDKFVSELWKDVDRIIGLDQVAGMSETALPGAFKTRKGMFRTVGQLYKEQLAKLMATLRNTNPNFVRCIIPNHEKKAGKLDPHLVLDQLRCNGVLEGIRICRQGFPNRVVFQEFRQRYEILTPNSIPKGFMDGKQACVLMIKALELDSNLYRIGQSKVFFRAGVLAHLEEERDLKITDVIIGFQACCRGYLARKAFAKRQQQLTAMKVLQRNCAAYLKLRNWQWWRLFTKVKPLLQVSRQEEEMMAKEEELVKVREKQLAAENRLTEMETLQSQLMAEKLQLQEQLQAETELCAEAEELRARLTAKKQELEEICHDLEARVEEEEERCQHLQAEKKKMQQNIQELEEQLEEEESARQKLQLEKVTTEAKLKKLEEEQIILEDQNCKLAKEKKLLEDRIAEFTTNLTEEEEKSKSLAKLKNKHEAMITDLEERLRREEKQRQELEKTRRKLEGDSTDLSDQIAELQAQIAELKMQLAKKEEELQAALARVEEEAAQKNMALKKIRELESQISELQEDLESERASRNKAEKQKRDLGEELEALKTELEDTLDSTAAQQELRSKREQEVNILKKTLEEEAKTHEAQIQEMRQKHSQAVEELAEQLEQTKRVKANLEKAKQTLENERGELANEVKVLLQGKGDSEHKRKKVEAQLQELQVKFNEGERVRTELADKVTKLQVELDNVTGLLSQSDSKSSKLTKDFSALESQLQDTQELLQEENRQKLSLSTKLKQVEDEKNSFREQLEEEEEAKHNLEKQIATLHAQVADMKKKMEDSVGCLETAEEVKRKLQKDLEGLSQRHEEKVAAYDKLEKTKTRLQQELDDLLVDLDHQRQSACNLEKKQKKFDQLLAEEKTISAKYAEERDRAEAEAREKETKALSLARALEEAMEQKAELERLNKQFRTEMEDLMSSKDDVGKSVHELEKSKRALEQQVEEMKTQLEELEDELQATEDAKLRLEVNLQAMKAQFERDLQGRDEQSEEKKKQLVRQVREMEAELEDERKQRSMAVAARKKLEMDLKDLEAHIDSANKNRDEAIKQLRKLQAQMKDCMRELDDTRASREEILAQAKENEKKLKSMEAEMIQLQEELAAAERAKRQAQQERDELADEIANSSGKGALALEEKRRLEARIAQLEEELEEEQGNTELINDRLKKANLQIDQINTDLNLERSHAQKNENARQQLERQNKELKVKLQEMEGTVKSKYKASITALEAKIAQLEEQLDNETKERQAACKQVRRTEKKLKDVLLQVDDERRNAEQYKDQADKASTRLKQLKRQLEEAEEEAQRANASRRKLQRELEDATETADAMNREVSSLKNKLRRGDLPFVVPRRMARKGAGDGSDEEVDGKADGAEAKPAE
UniProt P11021, sequence (P11021 whole entry): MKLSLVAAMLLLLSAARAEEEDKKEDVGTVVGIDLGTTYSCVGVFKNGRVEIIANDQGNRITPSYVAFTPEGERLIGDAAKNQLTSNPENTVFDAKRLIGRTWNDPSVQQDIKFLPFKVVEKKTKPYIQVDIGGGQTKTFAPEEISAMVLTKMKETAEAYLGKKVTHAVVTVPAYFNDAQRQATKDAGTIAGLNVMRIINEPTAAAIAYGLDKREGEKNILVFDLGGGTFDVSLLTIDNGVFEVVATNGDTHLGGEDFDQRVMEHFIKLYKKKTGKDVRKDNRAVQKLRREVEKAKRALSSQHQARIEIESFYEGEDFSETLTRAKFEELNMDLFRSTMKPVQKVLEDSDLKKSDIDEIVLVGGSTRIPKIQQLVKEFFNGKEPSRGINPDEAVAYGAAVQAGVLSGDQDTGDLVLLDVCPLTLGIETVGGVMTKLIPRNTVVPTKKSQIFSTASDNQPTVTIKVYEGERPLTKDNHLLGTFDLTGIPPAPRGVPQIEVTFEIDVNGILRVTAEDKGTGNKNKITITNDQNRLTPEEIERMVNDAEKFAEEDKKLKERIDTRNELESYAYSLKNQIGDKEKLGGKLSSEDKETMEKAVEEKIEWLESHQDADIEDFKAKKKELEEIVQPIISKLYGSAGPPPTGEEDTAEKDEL
UniProt P23284, sequence (P23284 whole entry): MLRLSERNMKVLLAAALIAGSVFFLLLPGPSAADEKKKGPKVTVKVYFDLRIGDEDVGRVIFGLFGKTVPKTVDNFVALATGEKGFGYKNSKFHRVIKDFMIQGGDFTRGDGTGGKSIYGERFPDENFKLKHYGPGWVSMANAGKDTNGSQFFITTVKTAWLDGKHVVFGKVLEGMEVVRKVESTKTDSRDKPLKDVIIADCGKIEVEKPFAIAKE
UniProt P01008, sequence (P01008 whole entry): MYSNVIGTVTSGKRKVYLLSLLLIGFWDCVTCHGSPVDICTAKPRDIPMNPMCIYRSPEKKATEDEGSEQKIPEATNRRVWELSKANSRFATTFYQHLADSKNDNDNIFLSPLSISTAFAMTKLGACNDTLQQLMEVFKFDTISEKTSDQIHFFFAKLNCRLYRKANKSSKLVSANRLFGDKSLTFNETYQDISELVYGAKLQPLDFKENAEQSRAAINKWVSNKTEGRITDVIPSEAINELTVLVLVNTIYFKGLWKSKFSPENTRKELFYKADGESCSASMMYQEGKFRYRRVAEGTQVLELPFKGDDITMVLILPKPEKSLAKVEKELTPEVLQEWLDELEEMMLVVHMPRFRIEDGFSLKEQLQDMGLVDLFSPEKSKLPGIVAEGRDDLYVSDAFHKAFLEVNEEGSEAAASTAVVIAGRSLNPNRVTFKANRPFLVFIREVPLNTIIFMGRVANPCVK
UniProt P02786, sequence (P02786 whole entry, looked up): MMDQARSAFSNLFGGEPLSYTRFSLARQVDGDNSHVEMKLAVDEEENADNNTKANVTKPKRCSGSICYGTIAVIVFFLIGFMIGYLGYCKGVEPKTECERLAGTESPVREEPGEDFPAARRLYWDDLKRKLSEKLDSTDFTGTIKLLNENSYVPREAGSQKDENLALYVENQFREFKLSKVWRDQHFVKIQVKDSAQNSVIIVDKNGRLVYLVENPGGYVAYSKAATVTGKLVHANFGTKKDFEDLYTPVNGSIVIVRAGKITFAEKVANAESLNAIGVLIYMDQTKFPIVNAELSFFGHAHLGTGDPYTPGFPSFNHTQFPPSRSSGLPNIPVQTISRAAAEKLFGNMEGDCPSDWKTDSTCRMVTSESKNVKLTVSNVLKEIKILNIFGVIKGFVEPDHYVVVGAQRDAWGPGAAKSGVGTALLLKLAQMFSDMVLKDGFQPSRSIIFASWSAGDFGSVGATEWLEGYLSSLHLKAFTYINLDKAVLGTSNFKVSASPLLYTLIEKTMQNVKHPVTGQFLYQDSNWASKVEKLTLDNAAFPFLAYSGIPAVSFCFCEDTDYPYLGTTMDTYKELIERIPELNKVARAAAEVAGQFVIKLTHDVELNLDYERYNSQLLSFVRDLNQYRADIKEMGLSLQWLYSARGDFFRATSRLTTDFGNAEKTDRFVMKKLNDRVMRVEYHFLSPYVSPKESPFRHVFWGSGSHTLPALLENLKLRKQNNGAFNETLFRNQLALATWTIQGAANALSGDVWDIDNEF

Row | Target | lysine labeling ratio R10:1
1 | GALNT2 (lysine site: K111) (UniProt Q10471) | 3.04 (inactive)
2 | F11R (lysine site: K47) (UniProt Q9Y624) | 5.07 (inactive)
3 | UniProt P23352 (lysine site: K411) | 2.12 (inactive)
4 | ARHGDIA (lysine site: K178) (UniProt P52565) | 3.53 (inactive)
5 | SLC9A3R1 (lysine site: K227) (UniProt O14745) | 3.96 (inactive)
6 | DNASE1L1 (lysine site: K33) (UniProt P49184) | 11 (inactive)
7 | PROCR (lysine site: K192) (UniProt Q9UNN8) | 2.15 (inactive)
8 | PDIA4 (lysine site: K582) (UniProt P13667) | 2.17 (inactive)
9 | UniProt P25705 (lysine site: K175) | 2.16 (inactive)
10 | UniProt Q00341 (lysine site: K510) | 0.655 (active)
11 | IGF2R (lysine site: K1104) (UniProt P11717) | 3.26 (inactive)
12 | HSPA5 (lysine site: K521) (UniProt P11021) | 1.53 (active)
13 | ITGA1 (lysine site: K292) (UniProt P56199) | 2.63 (inactive)
14 | RDX (lysine site: K165) (UniProt P35241) | 2 (active)
15 | IGSF3 (lysine site: K191) (UniProt O75054) | 4.16 (inactive)
16 | HSD17B12 (lysine site: K261) (UniProt Q53GQ0) | 1.88 (active)
17 | UniProt P78333 (lysine site: K385) | 2.8 (inactive)
18 | UniProt P25705 (lysine site: K161) | 3.49 (inactive)
19 | HNRNPM (lysine site: K698) (UniProt P52272) | 0.67 (active)
20 | UniProt P61981 (lysine site: K142) | 3.71 (inactive)

Row | Target | lysine labeling ratio R10:1
21 | DNASE1L1 (lysine site: K107) (UniProt P49184) | 1.25 (active)
22 | ATP2A2 (lysine site: K169) (UniProt P16615) | 7.34 (inactive)
23 | SERPINC1 (lysine site: K260) (UniProt P01008) | 5.6 (inactive)
24 | MSN (lysine site: K313) (UniProt P26038) | 5.6 (inactive)
25 | MYH9 (lysine site: K1638) (UniProt P35579) | 3.09 (inactive)
26 | TFRC (lysine site: K693) (UniProt P02786) | 5.63 (inactive)
27 | MYH9 (lysine site: K1648) (UniProt P35579) | 1.22 (active)
28 | UniProt P60866 (lysine site: K34) | 0.547 (active)
29 | PPIB (lysine site: K116) (UniProt P23284) | 6.61 (inactive)
30 | RPS19 (lysine site: K43) (UniProt P39019) | 0.56 (active)
31 | EZR (lysine site: K438) (UniProt P15311) | 3.51 (inactive)
32 | UniProt Q99623 (lysine site: K250) | 3.72 (inactive)
33 | DSC2 (lysine site: K381) (UniProt Q02487) | 1.71 (active)
34 | FLNA (lysine site: K1071) (UniProt P21333) | 3.76 (inactive)
35 | UniProt Q9H336 (lysine site: K468) | 1.33 (active)
36 | CLTC (lysine site: K1501) (UniProt Q00610) | 2.77 (inactive)
37 | SPTAN1 (lysine site: K2052) (UniProt Q13813) | 3.09 (inactive)
38 | DDX3X (lysine site: K81) (UniProt O00571) | 2.77 (inactive)
39 | PDIA3 (lysine site: K362) (UniProt P30101) | 2.15 (inactive)
40 | HSPA5 (lysine site: K213) (UniProt P11021) | 5.61 (inactive)
